Measured values reported in PubChem BioAssay AID492953 (The Scripps Research Institute Molecular Screening Center, 2010).
Out of some 340,000 compounds screened, about 4,200 (1.2%) were called active.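 Rule for the calls: active = inhibition above the mean of all tested compounds plus 3 SD (cut at about 24% in these data); inactive = the rest.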 This excerpt belongs to a sample that is enriched for actives.

Biological target: Platelet-activating factor acetylhydrolase IB subunit alpha2 (Homo sapiens) (UniProt P68402)
Sequence (P68402 whole entry, looked up): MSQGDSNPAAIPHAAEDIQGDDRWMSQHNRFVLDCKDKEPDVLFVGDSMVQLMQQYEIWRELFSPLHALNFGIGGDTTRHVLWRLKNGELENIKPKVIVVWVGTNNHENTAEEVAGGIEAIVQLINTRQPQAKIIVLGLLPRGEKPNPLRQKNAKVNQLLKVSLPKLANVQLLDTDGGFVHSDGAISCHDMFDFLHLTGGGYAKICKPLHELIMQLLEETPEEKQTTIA
Assay: PAFAH1B2 enzyme inhibitors, primary screen, biochemical, fluorescence polarization, human (AID 492953);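 note: 0% = enzyme with DMSO and 100% = wells lacking PAFAH1B2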
Conditions: recombinant PAFAH1B2, FP-rhodamine activity probe, at 3.39 µM, stronger effect = higher value

inhibition, inactive:
CCc1cccc(CC)c1NC(=O)COc1ccccc1C(=O)c1cc(C#N)c(=O)n(C2CCCCC2)c1 2.15%, CCOC(=O)c1[nH]c(C)c(C(=O)OCC(=O)N2c3ccccc3CC2C)c1C (configuration not stated) 3.77%, CC(C)NC(=O)Nc1cccc2c1O[C@H](CN(C)S(=O)(=O)c1cccs1)[C@@H](C)CN([C@H](C)CO)C2=O 6.94%, CCOc1ccc(CC(=O)NCCS(=O)(=O)N2CCN(c3ccccc3)CC2)cc1 1.28%, Cc1cc[n+](-c2[nH]c(=O)sc2/C=N/NC(=O)c2ccccc2[O-])cc1C 8.46%, O=C(OC12CC3CC(CC(C3)C1)C2)c1ccc(NCc2cc(O)ccc2O)cc1 3.5%, Cc1ccccc1/C=C\c1nc(O)c([N+](=O)[O-])c(=O)[nH]1 9.97%, O=C(NC1=CC(=O)c2ccccc2C1=O)c1ccccc1 17%, O=C(NCC(c1cccs1)N1CCOCC1)c1cc(Cl)ccc1[N+](=O)[O-] (configuration not stated) 5.77%, CCOc1ccccc1N(CC(=O)NC1CCCCC1)C(=O)CCCC(=O)Nc1ccccn1 2.23%, COc1ccccc1C(=O)NCC(=O)OCC(=O)NNC(=O)c1ccc(Br)cc1 4.05%, Cc1cc(C)cc(NC(=O)C(OC(=O)c2ccc(O)cc2)c2ccccc2)c1 (configuration not stated) -4.34%, O=C(NCCN1CCN(C(=O)c2cccc([N+](=O)[O-])c2)CC1)C(=O)NCc1ccc(Cl)cc1 10.4%, CCc1nnc(NC(=O)c2cccc(S(=O)(=O)N(C)c3ccc(OC)cc3)c2)s1 10.2%, CC(=O)Oc1ccc2c(c1)C(=O)c1ccccc1C2=O 7.25%, O=C(CN1C(=O)CSC1=O)N1CCCC(Nc2ccc(F)cc2)C1 (configuration not stated) -1.15%, O=C(Nc1ccccc1)Oc1cccc2cccnc12 3.18%, COC(=O)C1=C(N)Oc2c(oc(CO)cc2=O)C1c1c(F)cccc1Cl (configuration not stated) 0.05%, COc1cc(Cl)c(C)cc1NC(=O)COC(=O)c1cc(SC)ccc1Cl -3.93%, COc1ccc(C(=O)NNS(=O)(=O)c2ccc(C)cc2)cc1 6.56%, O=C(Nc1ccc(F)cc1)C1CCCN(S(=O)(=O)c2ccc(-n3cnnn3)cc2)C1 (configuration not stated) 0.34%, Cc1cccc(NC(=O)Cc2ccc(Br)cc2)n1 8.34%, CCOC(=O)c1ccccc1OC(=O)Oc1ccccc1C(=O)OCC 4.58%, Cc1c(C(=O)NC2CCCCC2)oc2ccccc12 1.03%, COc1ccc(CCNC(=S)N2CCN(S(=O)(=O)c3ccc(Cl)cc3)CC2)cc1 11.4%, Cn1c(=O)oc2cc(S(=O)(=O)NCCC(=O)NCc3ccccc3Cl)ccc21 -3.01%, COCCn1c(Cc2cccn2C)nnc1SCC(=O)Nc1nccs1 -1.79%, Cc1ccc(C(=O)CN2C(=O)NC3(CCOc4ccccc43)C2=O)s1 (configuration not stated) -1.4%, CC1(C)Cc2ccccc2-c2nc(CN3CCOCC3)[nH]c(=O)c21 6.87%, CN(O)C(=S)c1ccccc1 -1.16%, CC12c3ccccc3C(c3ccccc31)C1C(=O)N(Cc3cccnc3)C(=O)C12 (configuration not stated) 1.4%, CC1CC(=O)Nc2ccccc2N1C(=O)COc1ccc2cc(Br)ccc2c1 (configuration not stated) 16.6%, O=C(Nc1nccs1)c1cc(S(=O)(=O)N2CCOCC2)c(Cl)cc1Cl -6.96%, O=C(CSc1ccc([N+](=O)[O-])cn1)Nc1ccc(N2CCOCC2)c(Cl)c1 -0.87%, CCOC(=O)c1c(NC(=O)CSc2nnc(CN3CCOCC3)n2C)sc2c1CCCC2 -1.06%, CC(=O)N1CCN(S(=O)(=O)c2cccc(C(=O)NC3CCC(C)CC3)c2)CC1 (configuration not stated) 5.89%, CC(C)(C)c1ccc(C(=O)N2CCN(CCNC(=O)C(=O)Nc3ccc(F)cc3)CC2)cc1 0.31%, CC(C)CNC(=O)C1CCCN(S(=O)(=O)c2ccc(-n3cnnn3)cc2)C1 (configuration not stated) 5.01%, CC(=O)c1c(C)[nH]c(C(=O)Nc2cc(S(=O)(=O)N(C)C)ccc2C)c1C 2.08%, CCCCNC(=O)N1CCN(S(C)(=O)=O)CC1 3.98%, CC(Oc1ccc(Cl)cc1)C(=O)Nc1ncccn1 (configuration not stated) 5.55%, O=C(Oc1ccc2c(c1)CCC2)N1CCOCC1 2.56%, O=C(NCc1ccc2c(c1)OCO2)c1c(O)nc2sccn2c1=O 5.79%, Cc1cccc(NS(=O)(=O)c2ccc(C)c(C(=O)NCC(c3ccccc3)N(C)C)c2)c1 (configuration not stated) 6.63%, O=C(CNC(=O)Cc1ccccc1)N=Nc1c(O)[nH]c2ccc(Br)cc12 -1.85%, O=C1/C(=C\c2ccc(O)cc2)CCC1CNc1ccc(Cl)cc1 (configuration not stated) -1.51%, COc1ccc(C(=O)Nc2cccc(/C=C(/CCC(=O)O)c3nc4ccccc4s3)c2)cc1 -1.28%, CCCCCCSc1nsc(N)n1 3.17%, CN(Cc1cc2cc(F)ccc2[nH]1)Cc1nc(-c2cnccn2)no1 3.21%, Cc1nnc(NC(=O)CSc2nc(C3CCCCC3)nc3ccccc23)s1 0.98%, Cc1ccc(S(=O)(=O)N2CCN(C(=O)CN3C(=O)NC(C)(c4ccc(Cl)cc4)C3=O)CC2)c(C)c1 (configuration not stated) 5.07%, COc1cccc(N2CCN(CC(=O)Nc3ccnn3C3CCCC3)CC2)c1 1.78%, COc1ccc(S(=O)(=O)N2CCOC2CNC(=O)C(=O)NCc2ccncc2)cc1C (configuration not stated) 1.87%, Cc1ccc(CNS(=O)(=O)CCNC(=O)c2ccccc2)cc1 0.61%, COc1ccc(C(CNC(=O)c2cc(S(=O)(=O)Nc3cccc(C)c3)ccc2C)N2CCCC2)cc1 (configuration not stated) 4.75%, O=C(Nc1ccc2ccccc2c1[N+](=O)[O-])c1ccccc1 5.08%, CCC(C)N1C(=S)SC(C)(C)C1N(O)C(=O)NC1CCCCC1 (configuration not stated) 5.19%, CC(NC(=O)COC(=O)c1cc(=O)[nH]c2ccccc12)c1ccccc1 (configuration not stated) 6.8%, C=CC(=O)Nc1ccc(Nc2ccnc(Nc3ccc(N4CCN(C)CC4)cc3)n2)cc1 1.32%, CN(CCOc1ccccc1)Cc1nc2cc(Cl)ccc2c(=O)[nH]1 -0.52%, CC(C)C(=O)Nc1cccc(NC(=S)NC(=O)C(c2ccccc2)c2ccccc2)c1 -2.74%, COCC1CCCN(Cc2nc(-c3ccc4c(c3)OCO4)no2)C1 (configuration not stated) 3.45%, Cc1ccc(S(=O)(=O)N2CCC(C(=O)N[C@@H](C)C(=O)NCc3ccco3)CC2)cc1 4.6%, O=C(OCC(=O)N1CCN(C(=O)c2ccco2)CC1)c1ccc(Cl)c(Cl)c1 2.92%, O=C(CN1CCSCC1)N/N=C/c1ccc(F)cc1 -6.64%, COc1ccc(N(Cc2ccccc2)S(=O)(=O)c2cccc(C(=O)O)c2)cc1 -0.1%, Cc1ccc(S(=O)(=O)N2CCC(N3CCCCCC3)CC2)cc1 5.12%, Cc1ccsc1-c1nc(CSCC(=O)NCCN2CCCC2)c(C)o1 0.8%, Cc1cnc(NC(=O)CSc2nnc(-c3ccccc3)n2Cc2ccccc2)s1 7.97%, COc1ccccc1C(=O)Nc1ccnn1C1CCN(Cc2cnn(C)c2)CC1 4.33%, O=C(/C=C/c1ccc(Cl)cc1)N1CCN(c2ccccc2[N+](=O)[O-])CC1 -2.36%, CSc1ncnc2c1ncn2CC(=O)C1CCC2C3CCC4=CC(=O)CCC4(C)C3CCC12C (configuration not stated) 3.57%, COc1ccc(/C(N)=N/OC(=O)CCCc2ccccc2)cc1 6.71%

inhibition, active:
O=c1ccc2c(-c3ccccc3S(=O)(=O)O)c3ccc(O)c(O)c3oc-2c1O 26.6%, C/C(Cn1nnc2ccccc21)=N\OC(=O)c1cc(F)c(F)cc1Cl 25.1%, O=C(CNC1CCCCC1)NCC1(c2ccccc2)CCCC1 26.9%, Cc1ccc(S(=O)(=O)N2CCN(C)CC2)cc1C(=O)NC1CCCCC1 25.7%, O=c1[nH]c(CCl)nc2cc(-c3ccc(Cl)cc3)sc12 43.4%, CCN(C(=O)COC(=O)c1cc(NS(=O)(=O)c2ccc(Cl)c([N+](=O)[O-])c2)ccc1O)C1CCCCC1 45.9%, O=C1NC[C@@H](c2ccccc2)OC(=O)[C@H](Cc2ccc(F)cc2)CC/C=C/C[C@H]1CC(=O)N(CCO)Cc1ccccc1 53.8%, Cc1ccc(COc2ccc(/C=N/NC(=O)CN3CCCCC3)cc2)cc1 25.1%, C=CCN(c1ccc(Cl)cc1)S(=O)(=O)c1cccc(C(=O)OCC(=O)N(C)C)c1 27.3%, CCc1ccc(S(=O)(=O)Nc2cc3c(cc2N2CCCCC2)n(C)c(=O)c(=O)n3C)cc1 28.5%, Cc1cc(F)ccc1S(=O)(=O)Nc1ncnc2scc(-c3ccc(F)cc3)c12 36.1%, CCCCNC(=O)N(O)C1N(/N=C/c2ccc(N(C)C)cc2)C(=S)SC1(C)C (configuration not stated) 27.3%, Cc1ccc(CSc2nc(-c3ccccc3)c(C#N)c(=O)[nH]2)cc1 24.4%, Cc1ccc(S(=O)(=O)n2nc(OC(=O)C(C)(C)C)cc2N)cc1 24.3%, Oc1[nH]c2ccc(Br)cc2c1N=Nc1nn[nH]n1 73.3%, C=CCn1c(C23CC4CC(CC(C4)C2)C3)n[nH]c1=S 29.8%, CCOC(=O)C1Sc2[nH]c(=O)sc2C(c2ccc(Cl)cc2)C1C(=O)OCC (configuration not stated) 27%, CC(NC(=O)C1CCCN(S(=O)(=O)c2ccc(-n3cnnn3)cc2)C1)c1ccc(F)cc1 (configuration not stated) 26.6%, CC(Oc1ccc(Cl)cc1)C(=O)OCC(=O)Nc1ncc(Cl)cc1Cl (configuration not stated) 30.6%
